Assay [1] can be described thus: Nuclear factor erythroid 2-related factor 2/antioxidant responsive element (Nrf2/ARE) small molecule agonists: qHTS cell viability counter screen in human keratinocytes (AID 1919968; active = well fitted curve in the direction sought with a large enough effect in the repeat runs; an effect the other way counts as inactive or inconclusive; also: nearly all actives have a fitted effect of over 55% in size). In a few lines:
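Measured as CellTiter-Fluor fluorescence, this readout tracks cytotoxicity in the same wells as the ARE-luciferase screen. HaCaT reporter cells (1,500/well) received compounds after a 5 h pre-incubation and were exposed for 23 h.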
Background: In qHTS, concentration-response curves come from the screen itself.

Assay [2] in a line: Nuclear factor erythroid 2-related factor 2/antioxidant responsive element (Nrf2/ARE) small molecule agonists: luciferase reporter gene qHTS assay in human keratinocytes (AID 1919969; also: nearly all actives have a fitted effect of over 35% in size). (Reporter assays use an easily measured gene product as a stand-in for the process of interest.)
In assay [3] the target is Gonadotropin-releasing hormone receptor (Homo sapiens) (UniProt P30968). Kind of assay: Human gonadotropin-releasing hormone receptor (GnRHR) small molecule agonists, calcium flux assay in GnRHR-HEK293 cells (AID 1920063). Also: nearly all actives have a fitted effect of over 35% in size. An outline of the steps: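 Fluorescence kinetics (480 nm excitation, 540 nm emission; 3 min, 1 s steps) report calcium mobilisation in human GnRHR-HEK293 cells in agonist mode. Dye incubation: 1 h, 37 C.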
Background: Calcium assays in cells follow changes in intracellular calcium, usually with a dye or a luminescent sensor.

The target in assay [4] is KiSS-1 receptor (Homo sapiens) (UniProt Q969F8). As to the kind of experiment: Human kisspeptin (KISS1R) small molecule agonists, calcium flux assay in KISS1R-HEK293 cells (AID 1920064; active = well fitted curve in the direction sought with a large enough effect in the repeat runs; an effect the other way counts as inactive or inconclusive). An outline of the steps: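 Measures KISS1R agonism through calcium-sensitive dye fluorescence in stably transfected HEK293 cells, read for 3 min after pin-tool compound delivery; 15-point titrations in triplicate.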

Assay [5] is described as follows: G protein-coupled receptor (GPCR) small molecule agonists, calcium flux assay: HEK293 wild type cell line counter screen (AID 1920065). In a few lines:
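Readout: fluorescence at 480 nm excitation/540 nm emission, sampled at 1 s intervals for 3 min. Cells had been cultured 18 h, then dye-loaded 1 h at 37 C before compound or ATP addition.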

A short description of assay [6]: p53 small molecule agonists, cell-based qHTS assay with human liver microsomes: qHTS cell viability counter screen (AID 1963579). Also: nearly all actives have a fitted effect of over 45% in size. An outline of the steps: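 p53RE-bla cells, 4,000/well, dosed 5 hours after plating, with human liver microsomes (0.5 mg/mL final) plus NADPH (0.5 mg/mL final), 16 hours at 37 C. Viability read as CellTiter-Glo luminescence after 30 min at room temperature.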

Assay [7] can be described thus: p53 small molecule agonists, cell-based qHTS assay: qHTS cell viability counter screen (AID 1963581). Also: nearly all actives have a fitted effect of over 45% in size. In a few lines:
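In the same plates used for the p53 bla reporter, HCT-116 cells given compounds for 16 h at 37 C received CellTiter-Glo; luminescence was recorded 30 min later at room temperature.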

Assay [8] concerns the target 5-hydroxytryptamine receptor 2A (Homo sapiens) (UniProt P28223). Kind of assay: 5-hydroxytryptamine receptor 2A (HTR2A) small molecule antagonists, cell-based qHTS assay (AID 1963586). Also: nearly all actives have a fitted effect of over 45% in size. In a few lines: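 Antagonist-mode intracellular calcium assay: DOI (4 nM) added after 5 min compound pre-incubation at room temperature to dye-loaded HTR2A-CHO cells. Fluorescence followed for 3 min, sampled every second.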

For assay [9] the target is unchanged. As to the kind of experiment: 5-hydroxytryptamine receptor 2A (HTR2A) small molecule agonists, cell-based qHTS assay (AID 1963587). Also: nearly all actives have a fitted effect of over 30% in size. In a few lines: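 HTR2A-CHO cells, plated 18 h at 37 C/5% CO2, dye-loaded 1 h at 37 C; compounds in DMSO added by pin tool (agonist mode). Intracellular calcium flux read as kinetic fluorescence on FDSS over 2 min at 1 s intervals.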

For assay [10], the target named is Muscarinic acetylcholine receptor M1 (Homo sapiens) (UniProt P11229). As to the kind of experiment: Cholinergic receptor muscarinic 1 (CHRM1) small molecule antagonists, cell-based qHTS assay (AID 1963588). Also: nearly all actives have a fitted effect of over 40% in size. Also: potency is read from the fitted curve at half-maximal effect. An outline of the steps:
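CHRM1-CHO calcium-flux assay, antagonist mode. Cells were seeded 18 h, dye-loaded 1 h at 37 C and given compound for 5 min at RT, then acetylcholine was added at 50nM. FDSS fluorescence was read 3 min; 15 concentrations, three runs.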

Assay [11] has the same target. As to the kind of experiment: Cholinergic receptor muscarinic 1 (CHRM1) small molecule agonists, cell-based qHTS assay (AID 1963589). Also: nearly all actives have a fitted effect of over 35% in size. In a few lines:
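Each compound was tested at 15 concentrations across three independent runs on dye-loaded CHO cells stably expressing human CHRM1, reading intracellular calcium fluorescence kinetically at 1 sec intervals.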

Assay [12] in a line: cAMP Responsive Elements (CRE) small molecule antagonists, cell-based qHTS assay (AID 1963591; active = well fitted inhibition curve with a large enough effect in the signal ratio in the repeat runs, not every such curve was filed as active; the % refers to the signal ratio). In a few lines:
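Inhibition of NKH477-driven (0.25 uM final) CRE-beta-lactamase signal in HEK293T cells, 3 h compound exposure at 37 °C, detected by FRET substrate fluorescence.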

The target of assay [13] is Beta-2 adrenergic receptor (Homo sapiens) (UniProt P07550). As to the kind of experiment: Adrenergic beta2 receptor (ADRB2) small molecule antagonists, cell-based qHTS assay (AID 1963592). Also: series mostly up to about 92 µM; nearly all actives have a fitted effect of over 50% in size. In a few lines: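 Cells (CHO, stable ADRB2 overexpression) incubated 18-20hr at 37C; compounds added from DMSO; agonist mix (1nM isoproterenol, 100uM IBMX, 25uM Ro-20-1724) added; 0.5hr RT; d2-cAMP and anti-cAMP-cryptate added; 1hr RT; 665/615 nm read.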

Assay [14] shares this target. As to the kind of experiment: Adrenergic beta2 receptor (ADRB2) small molecule agonists, cell-based qHTS assay (AID 1963593).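 Also: CHO cells stably overexpressing human ADRB2.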 In a few lines: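 CHO cells stably over-expressing ADRB2 were plated overnight at 37C, then dosed with compounds plus a stimulation mix containing 100uM IBMX and 25uM Ro-20-1724 for 0.5hr at room temperature. cAMP was measured by HTRF competition, 1hr.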

Assay [15] concerns the target D(2) dopamine receptor (Homo sapiens) (UniProt P14416). As to the kind of experiment: Dopamine D2 receptor (DRD2) small molecule agonists, cell-based qHTS assay (AID 1963594). Also: nearly all actives have a fitted effect of over 35% in size. In a few lines:
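HEK293 cells stably expressing DRD2 were cultured 24 h at 37 C, then given Ro20-1724 (0.1 mM final) and compounds for 10 min at room temperature. NKH477 (200nM) was then added for 30 min. cAMP was read by HTRF.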

Assay [16] shares this target. As to the kind of experiment: Dopamine D2 receptor (DRD2) small molecule antagonists, cell-based qHTS assay (AID 1963595; active = well fitted inhibition curve with a large enough effect in the signal ratio in the repeat runs, with a control signal flat; the % refers to the signal ratio). An outline of the steps:
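Readout: HTRF cAMP, cAMP-d2 competing with cellular cAMP for anti-cAMP cryptate, read after 1 h. Cells: DRD2-HEK293. Conditions: 0.1 mM Ro20-1724, 12 nM quinpirole, 200 nM NKH477, 30 min RT.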

Assay [17] is described as follows: cAMP Responsive Elements (CRE) small molecule agonists, cell-based qHTS assay (AID 1963590). In a few lines:
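Cell line: CRE-bla HEK 293T; medium DMEM/10% dialyzed FBS/0.1 mM NEAA/1 mM pyruvate/25 mM HEPES; 3 h compound exposure; beta-lactamase FRET readout after 2 h substrate loading at RT.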

The nature of assay [18]: p53 small molecule agonists, cell-based qHTS assay with rat liver microsomes: qHTS cell viability counter screen (AID 1963580). Also: nearly all actives have a fitted effect of over 45% in size. In a few lines:
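In HCT-116 cells carrying a p53 response element-bla reporter, compounds were metabolically activated in situ by rat liver microsomes with NADPH over 16 h. Cell ATP content then served as the cytotoxicity measure.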

Records with an inconclusive call do not appear. Active and inactive are the calls of the source. Unless noted, calls follow the shape of the full dose curve.

In PubChem BioAssay (Tox21) one finds Potency data, which are given here for eight molecules.

Gonadotropin-releasing hormone receptor (Homo sapiens), sequence (P30968 whole entry, looked up): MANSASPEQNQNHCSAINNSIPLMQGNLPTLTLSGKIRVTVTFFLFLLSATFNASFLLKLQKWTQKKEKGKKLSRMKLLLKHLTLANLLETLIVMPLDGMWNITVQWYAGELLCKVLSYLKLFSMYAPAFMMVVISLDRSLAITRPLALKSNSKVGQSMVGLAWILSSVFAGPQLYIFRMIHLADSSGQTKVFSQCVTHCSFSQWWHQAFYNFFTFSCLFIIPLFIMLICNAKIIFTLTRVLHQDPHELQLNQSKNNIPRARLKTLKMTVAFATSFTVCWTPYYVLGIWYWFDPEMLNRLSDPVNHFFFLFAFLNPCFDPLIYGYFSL
Beta-2 adrenergic receptor (Homo sapiens), sequence (P07550 whole entry, looked up): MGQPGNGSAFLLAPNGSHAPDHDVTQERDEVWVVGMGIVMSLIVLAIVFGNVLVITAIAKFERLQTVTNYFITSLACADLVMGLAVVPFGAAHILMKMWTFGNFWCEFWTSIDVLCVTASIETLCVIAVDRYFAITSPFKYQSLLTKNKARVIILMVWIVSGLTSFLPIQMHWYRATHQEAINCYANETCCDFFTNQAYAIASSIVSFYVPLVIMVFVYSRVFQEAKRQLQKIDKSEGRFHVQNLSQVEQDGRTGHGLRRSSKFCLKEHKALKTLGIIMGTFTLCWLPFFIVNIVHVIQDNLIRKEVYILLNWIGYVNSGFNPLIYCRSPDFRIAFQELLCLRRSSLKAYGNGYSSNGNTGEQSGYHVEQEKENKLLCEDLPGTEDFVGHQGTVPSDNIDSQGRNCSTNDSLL
D(2) dopamine receptor (Homo sapiens), sequence (P14416 whole entry, looked up): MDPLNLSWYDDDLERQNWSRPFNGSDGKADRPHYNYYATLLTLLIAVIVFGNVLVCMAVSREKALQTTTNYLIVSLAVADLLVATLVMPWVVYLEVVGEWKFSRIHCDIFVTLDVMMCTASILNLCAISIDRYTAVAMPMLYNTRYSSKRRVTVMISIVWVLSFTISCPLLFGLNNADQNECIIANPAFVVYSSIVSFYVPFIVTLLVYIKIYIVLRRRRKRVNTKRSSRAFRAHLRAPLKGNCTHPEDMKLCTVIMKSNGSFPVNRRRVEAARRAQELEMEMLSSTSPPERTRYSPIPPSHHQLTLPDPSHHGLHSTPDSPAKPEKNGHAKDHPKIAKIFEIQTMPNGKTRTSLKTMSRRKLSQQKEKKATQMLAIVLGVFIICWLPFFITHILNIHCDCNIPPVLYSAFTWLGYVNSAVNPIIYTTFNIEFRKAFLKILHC
KiSS-1 receptor (Homo sapiens), sequence (Q969F8 whole entry, looked up): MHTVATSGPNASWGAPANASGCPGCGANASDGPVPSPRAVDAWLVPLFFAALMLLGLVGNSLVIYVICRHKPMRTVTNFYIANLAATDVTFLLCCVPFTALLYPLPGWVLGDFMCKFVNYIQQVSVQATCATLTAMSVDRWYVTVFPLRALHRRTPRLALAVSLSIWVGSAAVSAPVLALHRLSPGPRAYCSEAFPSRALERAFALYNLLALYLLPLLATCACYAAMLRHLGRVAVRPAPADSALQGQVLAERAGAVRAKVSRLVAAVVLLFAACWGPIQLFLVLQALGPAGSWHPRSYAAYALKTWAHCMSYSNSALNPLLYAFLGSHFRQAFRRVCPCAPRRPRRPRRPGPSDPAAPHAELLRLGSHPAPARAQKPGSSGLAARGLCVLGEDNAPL
5-hydroxytryptamine receptor 2A (Homo sapiens), sequence (P28223 whole entry, looked up): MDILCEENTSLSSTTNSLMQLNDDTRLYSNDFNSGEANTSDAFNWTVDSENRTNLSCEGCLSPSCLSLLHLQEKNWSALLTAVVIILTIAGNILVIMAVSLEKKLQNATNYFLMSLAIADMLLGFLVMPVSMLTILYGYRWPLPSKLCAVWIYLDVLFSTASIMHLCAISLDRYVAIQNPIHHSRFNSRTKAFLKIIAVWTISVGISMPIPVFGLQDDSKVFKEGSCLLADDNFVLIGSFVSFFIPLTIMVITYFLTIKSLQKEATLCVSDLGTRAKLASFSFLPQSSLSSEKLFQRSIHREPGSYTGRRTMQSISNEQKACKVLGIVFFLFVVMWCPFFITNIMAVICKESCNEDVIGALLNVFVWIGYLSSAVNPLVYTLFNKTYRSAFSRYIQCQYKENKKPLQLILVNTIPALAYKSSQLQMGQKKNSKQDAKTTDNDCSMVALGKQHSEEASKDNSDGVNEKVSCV
Muscarinic acetylcholine receptor M1 (Homo sapiens), sequence (P11229 whole entry, looked up): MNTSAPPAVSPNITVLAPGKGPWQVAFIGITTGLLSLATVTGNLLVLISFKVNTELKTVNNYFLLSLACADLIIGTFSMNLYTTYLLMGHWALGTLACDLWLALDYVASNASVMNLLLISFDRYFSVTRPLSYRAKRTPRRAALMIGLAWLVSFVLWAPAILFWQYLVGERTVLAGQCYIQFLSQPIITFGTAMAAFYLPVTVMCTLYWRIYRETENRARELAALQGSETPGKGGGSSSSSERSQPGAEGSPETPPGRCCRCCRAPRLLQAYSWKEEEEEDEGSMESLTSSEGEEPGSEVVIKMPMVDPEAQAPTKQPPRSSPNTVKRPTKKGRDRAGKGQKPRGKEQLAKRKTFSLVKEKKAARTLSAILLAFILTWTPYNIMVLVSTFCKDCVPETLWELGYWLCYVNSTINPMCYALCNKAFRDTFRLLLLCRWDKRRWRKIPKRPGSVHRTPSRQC

With `O=P(O)(O)c1ccccc1`, the Potency entry in [1], in assay [2], in assay [3], in [4], in assay [5] and in assay [6] was “inactive” each time. In addition, the Potency result in assay [7], in assay [8], in assay [9], in assay [10], in assay [11] and in assay [12] was “inactive” throughout. Moreover, the Potency result in [13], in assay [14], in [15] and in [16] was “inactive” each time.
Consider `CCOC1Oc2ccc(OS(C)(=O)=O)cc2C1(C)C` (stereo not drawn), for which the Potency entry in assay [1], in [2], in assay [3], in assay [4], in assay [5] and in assay [6] was “inactive” throughout. In addition, the Potency entry in assay [8], in [9], in assay [10], in [11], in assay [17] and in [12] was “inactive” each time. In addition, the Potency entry in assay [13], in [14], in [15] and in assay [16] was “inactive” throughout.
Take `CC(C)(C)N(NC(=O)c1ccc(Cl)cc1)C(=O)c1ccccc1`: the Potency result in assay [1], in assay [2], in [3], in assay [4], in [5] and in assay [6] was “inactive” each time. The Potency result in assay [9], in assay [11], in assay [12], in assay [14] and in assay [16] was “inactive” throughout.
In the case of `CCC(C)(C)c1cc(-n2nc3ccccc3n2)c(O)c(C(C)(C)CC)c1`, the Potency result in [1], in assay [2], in [3], in [4], in assay [5] and in assay [18] was “inactive” in each case. The Potency entry in [7], in assay [8], in assay [9], in assay [11], in assay [17] and in assay [12] was “inactive” throughout. The Potency result in [13], in assay [14], in assay [15] and in [16] was “inactive” each time. In addition, in assay [10], the Potency is 95.6 nM (active).
Consider `ClC(Cl)C(Cl)(Cl)Cl`, for which the Potency entry in assay [1], in assay [2], in [3], in [4], in assay [5] and in [18] was “inactive” throughout. The Potency entry in assay [7], in assay [8], in assay [9], in [10], in assay [11] and in assay [17] was “inactive” in each case. For the same molecule, the Potency result in assay [12], in [13], in assay [15] and in assay [16] was “inactive” each time.
Consider `CC(C)C(Br)C(=O)NC(N)=O` (stereo not drawn), for which the Potency result in [1], in assay [2], in [3], in assay [4], in [5] and in assay [18] was “inactive” throughout. Also, the Potency entry in assay [7], in assay [17], in [12], in assay [13], in assay [15] and in assay [16] was “inactive” throughout.
Take `COC(=O)c1ccccc1S(=O)(=O)NC(=O)Nc1nc(C)cc(C)n1`: the Potency result in [1], in [2], in assay [3], in [4], in assay [5] and in assay [6] was “inactive” in each case. Moreover, the Potency entry in assay [7], in [8], in assay [9], in [10], in [11] and in assay [17] was “inactive” each time. Moreover, the Potency entry in [12], in assay [13], in assay [15] and in assay [16] was “inactive” in each case.
`Fc1ccc(C2(Cn3cncn3)OC2c2ccccc2Cl)cc1` (stereo not drawn): the Potency result in assay [1], in assay [2], in assay [3], in [4], in assay [5] and in assay [6] was “inactive” throughout. Moreover, the Potency result in [18], in [8], in assay [9], in assay [11], in assay [17] and in [13] was “inactive” throughout. The Potency entry in assay [15] and in assay [16] was “inactive” each time.
